Reference: PubChem BioAssay AID1159580 (chemical genetic matrix, 2015)
The campaign covered roughly 5,500 compounds. About 2,000 (36%) were called active. Roughly 18% stayed inconclusive and do not appear here. Rule as the data show it: active = normalized growth mostly below about 0.91 (no sharp cut-off); inconclusive = no clear call, values can overlap the other calls; inactive = mostly above about 0.92. The list shows a part of the results.

Assay: chemical genetic growth profiling, strain panel (AID 1159580);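 also: tested at 20 µM; growth read once vehicle control cultures reached saturation at 30 °C; 1 = growth at the plate median or of vehicle wells; lower values mean less growth of the strain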
Settings: growth OD

Measured: normalized growth

COC(=O)C1[C@H]2C[C@H]3c4[nH]c5ccccc5c4CCN3C[C@@H]2CC[C@@H]1O (some centres not stated)
inactive: S. cerevisiae deletion strains, locus YJR075W, strain HOC1, hits give low values 1.02 | S. cerevisiae deletion strains, locus YKL009W, strain mrt4, hits give low values 0.996 | S. cerevisiae deletion strains, locus YKL068W, hits give low values 1.01 | S. cerevisiae deletion strains, locus YKL085W, strain MDH1 (second series), hits give low values 1.01 | S. cerevisiae deletion strains, locus YKL085W, strain MDH1, hits give low values 1.01 | S. cerevisiae deletion strains, locus YKL160W, strain elf1, hits give low values 0.987 | S. cerevisiae deletion strains, locus YKL190W, strain CNB1, hits give low values 1.02 | S. cerevisiae deletion strains, locus YKR001C, strain vps1, hits give low values 1.02 | S. cerevisiae deletion strains, locus YKR026C, strain gcn3, hits give low values 0.971 | S. cerevisiae deletion strains, locus YKR091W, strain srl3, hits give low values 0.985 | S. cerevisiae deletion strains, locus YLL001W, strain dnm1, hits give low values 0.984 | S. cerevisiae deletion strains, locus YLL026W, hits give low values 0.965 | S. cerevisiae deletion strains, locus YLL041C, strain sdh2, hits give low values 0.974 | S. cerevisiae deletion strains, locus YLR027C, strain aat2, hits give low values 0.988 | S. cerevisiae deletion strains, locus YLR039C, strain RIC1, hits give low values 1.02 | S. cerevisiae deletion strains, locus YLR058C, strain SHM2, hits give low values 1.01 | S. cerevisiae deletion strains, locus YLR102C, strain apc9, hits give low values 1.02 | S. cerevisiae deletion strains, locus YLR113W, strain HOG1, hits give low values 1.01 | S. cerevisiae deletion strains, locus YLR221C, strain rsa3, hits give low values 1.01 | S. cerevisiae deletion strains, locus YLR258W, strain gsy2, hits give low values 0.98 | S. cerevisiae deletion strains, locus YLR262C, strain YPT6 (second series), hits give low values 0.974 | S. cerevisiae deletion strains, locus YLR262C, strain YPT6, hits give low values 1 | S. cerevisiae deletion strains, locus YLR268W, strain sec22, hits give low values 1.06 | S. cerevisiae deletion strains, locus YLR320W, strain mms22, hits give low values 1.02 | S. cerevisiae deletion strains, locus YLR330W, strain CHS5, hits give low values 1.01 | S. cerevisiae deletion strains, locus YLR342W, strain FKS1 (second series), hits give low values 1 | S. cerevisiae deletion strains, locus YLR342W, strain FKS1, hits give low values 0.981 | S. cerevisiae deletion strains, locus YLR357W, strain rsc2, hits give low values 0.985 | S. cerevisiae deletion strains, locus YLR370C, strain arc18, hits give low values 0.965 | S. cerevisiae deletion strains, locus YLR371W, strain rom2, hits give low values 1.02 | S. cerevisiae deletion strains, locus YLR384C, strain iki3, hits give low values 0.969 | S. cerevisiae deletion strains, locus YLR418C, strain cdc73, hits give low values 1.02 | S. cerevisiae deletion strains, locus YML016C, strain PPZ1, hits give low values 1.01 | S. cerevisiae deletion strains, locus YML032C, strain rad52, hits give low values 1.03 | S. cerevisiae deletion strains, locus YML120C, strain ndi1, hits give low values 0.966 | S. cerevisiae deletion strains, locus YML124C, strain tub3, hits give low values 1.01 | S. cerevisiae deletion strains, locus YMR058W, strain fet3, hits give low values 0.974 | S. cerevisiae deletion strains, locus YMR078C, strain ctf18, hits give low values 1.01 | S. cerevisiae deletion strains, locus YMR125W, strain sto1, hits give low values 0.981 | S. cerevisiae deletion strains, locus YMR129W, hits give low values 0.988 | S. cerevisiae deletion strains, locus YMR205C, strain PFK2, hits give low values 0.991 | S. cerevisiae deletion strains, locus YMR223W, strain ubp8, hits give low values 1.01 | S. cerevisiae deletion strains, locus YMR231W, strain pep5, hits give low values 0.978 | S. cerevisiae deletion strains, locus YMR263W, strain SAP30, hits give low values 1.03 | S. cerevisiae deletion strains, locus YMR307W, strain GAS1, hits give low values 0.952 | S. cerevisiae deletion strains, locus YNL067W, strain RPL9B, hits give low values 1.03 | S. cerevisiae deletion strains, locus YNL071W, strain lat1, hits give low values 0.976 | S. cerevisiae deletion strains, locus YNL128W, strain TEP1, hits give low values 1.02 | S. cerevisiae deletion strains, locus YNL153C, strain GIM3, hits give low values 1.01 | S. cerevisiae deletion strains, locus YNL183C, strain NPR1, hits give low values 0.981 | S. cerevisiae deletion strains, locus YNL209W, strain ssb2, hits give low values 0.959 | S. cerevisiae deletion strains, locus YNL233W, strain BNI4, hits give low values 1.01 | S. cerevisiae deletion strains, locus YNL248C, strain rpa49, hits give low values 0.998 | S. cerevisiae deletion strains, locus YNL250W, strain rad50, hits give low values 1.02 | S. cerevisiae deletion strains, locus YNL271C, strain bni1, hits give low values 1.02 | S. cerevisiae deletion strains, locus YNL298W, strain CLA4, hits give low values 1.02 | S. cerevisiae deletion strains, locus YNL307C, strain MCK1, hits give low values 1.02 | S. cerevisiae deletion strains, locus YNL322C, strain KRE1 (second series), hits give low values 0.973 | S. cerevisiae deletion strains, locus YNL322C, strain KRE1, hits give low values 1.02 | S. cerevisiae deletion strains, locus YNR049C, strain mso1, hits give low values 0.97 | S. cerevisiae deletion strains, locus YNR052C, strain pop2, hits give low values 1.02 | S. cerevisiae deletion strains, locus YOL006C, strain TOP1, hits give low values 1.06 | S. cerevisiae deletion strains, locus YOL012C, strain htz1 0.74 | S. cerevisiae deletion strains, locus YOL147C, strain pex11, hits give low values 1.02 | S. cerevisiae deletion strains, locus YOR001W, strain rrp6, hits give low values 0.961 | S. cerevisiae deletion strains, locus YOR061W, strain CKA2, hits give low values 1.01 | S. cerevisiae deletion strains, locus YOR069W, strain VPS5, hits give low values 1.01 | S. cerevisiae deletion strains, locus YOR070C, strain gyp1, hits give low values 0.983 | S. cerevisiae deletion strains, locus YOR080W, strain dia2, hits give low values 0.934 | S. cerevisiae deletion strains, locus YOR083W, strain WHI5, hits give low values 0.979 | S. cerevisiae deletion strains, locus YOR106W, strain vam3, hits give low values 0.949 | S. cerevisiae deletion strains, locus YOR136W, strain idh2, hits give low values 1.02 | S. cerevisiae deletion strains, locus YOR144C, strain elg1, hits give low values 1.01 | S. cerevisiae deletion strains, locus YOR184W, strain ser1, hits give low values 1.01 | S. cerevisiae deletion strains, locus YOR231W, strain MKK1, hits give low values 1.02 | S. cerevisiae deletion strains, locus YOR265W, strain rbl2, hits give low values 0.978 | S. cerevisiae deletion strains, locus YOR270C, strain vph1, hits give low values 0.935 | S. cerevisiae deletion strains, locus YOR290C, strain snf2, hits give low values 0.974 | S. cerevisiae deletion strains, locus YOR316C, strain cot1, hits give low values 1.02 | S. cerevisiae deletion strains, locus YPL051W, strain arl3, hits give low values 0.961 | S. cerevisiae deletion strains, locus YPL055C, strain LGE1, hits give low values 1.02 | S. cerevisiae deletion strains, locus YPL078C, strain atp4, hits give low values 0.963 | S. cerevisiae deletion strains, locus YPL106C, strain sse1, hits give low values 0.906 | S. cerevisiae deletion strains, locus YPL240C, strain hsp82, hits give low values 0.995 | S. cerevisiae deletion strains, locus YPL241C, strain CIN2, hits give low values 1.01 | S. cerevisiae deletion strains, locus YPL256C, strain CLN2, hits give low values 0.998 | S. cerevisiae deletion strains, locus YPR119W, strain clb2, hits give low values 1.02 | S. cerevisiae deletion strains, locus YPR141C, strain kar3, hits give low values 1.02 | S. cerevisiae deletion strains, locus YPR163C, strain tif3, hits give low values 1.02 | S. cerevisiae deletion strains, locus YPR167C, strain met16, hits give low values 1.02 | S. cerevisiae deletion strains, strain wtn01, hits give low values 1.04 | S. cerevisiae strains, strain wild type, hits give low values 1
